Measurements from publication PMC7862700, “An all-to-all approach to the identification of sequence-specific readers for epigenetic DNA modifications on cytosine”.

Legend:
Assay in all cases: DAPPL (digital affinity profiling via proximity ligation, sequencing); 10 mM Tris-HCl pH 7.5, 50 mM NaCl, 1 mM DTT, 4% glycerol, room temperature, 30 min; GST-TFs on glutathione beads, 16-mer random dsDNA library, 0.1% formaldehyde crosslink after washing; high values mean tight binding
Conditions in all cases: protein: recombinant; tags: N-terminal GST; dsDNA, one strand shown
[1] = target: T1, FLI1 (Homo sapiens, UniProt Q01543 1-452)
T1 sequence: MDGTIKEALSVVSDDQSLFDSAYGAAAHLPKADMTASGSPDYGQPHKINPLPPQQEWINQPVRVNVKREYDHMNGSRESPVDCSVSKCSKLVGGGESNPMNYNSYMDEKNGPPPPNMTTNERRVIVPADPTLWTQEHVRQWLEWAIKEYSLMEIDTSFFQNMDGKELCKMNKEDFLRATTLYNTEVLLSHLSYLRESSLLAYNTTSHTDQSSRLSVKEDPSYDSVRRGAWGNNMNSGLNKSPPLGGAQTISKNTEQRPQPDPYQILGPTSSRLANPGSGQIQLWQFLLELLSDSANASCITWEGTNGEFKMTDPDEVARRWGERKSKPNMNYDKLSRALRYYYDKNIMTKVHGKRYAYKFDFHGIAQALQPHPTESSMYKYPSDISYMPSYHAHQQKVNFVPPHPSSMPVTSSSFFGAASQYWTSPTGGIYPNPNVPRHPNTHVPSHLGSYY
Summary of the method: (§1)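 A tag-only sample was pooled with DNA-barcoded human transcription factors that had been expressed in yeast as GST fusions and captured on glutathione beads. The pools were incubated for 30 min at room temperature with 200 nmole of a random double-stranded 16-mer DNA library in Tris/NaCl/DTT/glycerol buffer, then washed, crosslinked with 0.1% formaldehyde, proximity-ligated (BsaI/T4 ligase, 1 h, 37 °C), PCR-amplified and sequenced on an Illumina NextSeq500. Binding signal is each hexamer's read frequency for a factor divided by its frequency for the tag-only sample.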

[2] = target: T2, ELK1 (Homo sapiens, UniProt P19419 1-428)
T2 sequence: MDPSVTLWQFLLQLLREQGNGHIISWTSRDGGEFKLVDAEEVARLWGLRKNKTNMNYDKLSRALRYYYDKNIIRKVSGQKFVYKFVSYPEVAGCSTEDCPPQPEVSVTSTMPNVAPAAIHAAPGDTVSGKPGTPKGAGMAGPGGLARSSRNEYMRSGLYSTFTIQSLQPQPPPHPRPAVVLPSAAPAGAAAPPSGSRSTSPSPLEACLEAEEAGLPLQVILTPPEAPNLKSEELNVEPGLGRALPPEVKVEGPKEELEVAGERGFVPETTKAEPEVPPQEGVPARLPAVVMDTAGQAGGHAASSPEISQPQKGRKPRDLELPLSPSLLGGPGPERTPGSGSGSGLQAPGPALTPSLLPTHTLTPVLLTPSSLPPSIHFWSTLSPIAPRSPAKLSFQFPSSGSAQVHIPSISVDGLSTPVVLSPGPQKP
Summary of the method: as §1

[3] = target: T3, GABPA (Homo sapiens, UniProt Q06546 1-454)
T3 sequence: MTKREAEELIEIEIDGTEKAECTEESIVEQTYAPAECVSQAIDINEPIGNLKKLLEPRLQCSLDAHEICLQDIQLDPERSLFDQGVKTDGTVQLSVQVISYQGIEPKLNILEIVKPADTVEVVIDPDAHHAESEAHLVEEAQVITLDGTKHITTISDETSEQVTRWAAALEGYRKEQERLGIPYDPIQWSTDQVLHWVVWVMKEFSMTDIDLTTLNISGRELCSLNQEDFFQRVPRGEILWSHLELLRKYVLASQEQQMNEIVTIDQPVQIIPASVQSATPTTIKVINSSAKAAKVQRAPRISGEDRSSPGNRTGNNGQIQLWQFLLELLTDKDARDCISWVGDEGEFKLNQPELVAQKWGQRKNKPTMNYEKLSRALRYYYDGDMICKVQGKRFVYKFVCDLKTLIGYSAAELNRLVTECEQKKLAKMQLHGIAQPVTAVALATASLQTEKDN
Summary of the method: as §1

[4] = target: T4, ERG (Homo sapiens, UniProt P11308 1-479)
T4 sequence: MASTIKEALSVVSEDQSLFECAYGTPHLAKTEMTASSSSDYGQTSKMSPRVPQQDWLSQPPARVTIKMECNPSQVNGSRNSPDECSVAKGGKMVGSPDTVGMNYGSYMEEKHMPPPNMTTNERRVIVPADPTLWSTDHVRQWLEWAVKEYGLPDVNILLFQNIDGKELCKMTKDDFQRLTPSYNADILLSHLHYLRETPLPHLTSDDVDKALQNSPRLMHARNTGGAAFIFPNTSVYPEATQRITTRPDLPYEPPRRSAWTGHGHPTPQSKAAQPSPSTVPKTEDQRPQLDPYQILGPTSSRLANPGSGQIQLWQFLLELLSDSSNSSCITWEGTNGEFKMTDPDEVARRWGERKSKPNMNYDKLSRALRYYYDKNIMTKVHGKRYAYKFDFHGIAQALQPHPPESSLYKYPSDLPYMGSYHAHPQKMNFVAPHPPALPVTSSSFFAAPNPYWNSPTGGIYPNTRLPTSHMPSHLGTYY
Summary of the method: as §1

[5] = target: ELF1 (Homo sapiens, UniProt P32519 1-619)
Summary of the method: as §1

[6] = target: T5, EHF (Homo sapiens, UniProt Q9NZC4 1-300)
T5 sequence: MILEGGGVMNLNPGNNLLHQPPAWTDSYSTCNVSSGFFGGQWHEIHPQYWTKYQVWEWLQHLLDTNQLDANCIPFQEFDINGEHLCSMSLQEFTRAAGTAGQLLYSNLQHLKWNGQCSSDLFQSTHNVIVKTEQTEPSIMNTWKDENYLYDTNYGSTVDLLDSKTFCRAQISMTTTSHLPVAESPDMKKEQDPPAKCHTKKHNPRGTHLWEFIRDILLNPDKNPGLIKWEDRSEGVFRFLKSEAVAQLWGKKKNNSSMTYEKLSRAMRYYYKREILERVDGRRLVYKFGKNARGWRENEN
Summary of the method: as §1

[7] = target: SPI1 (Homo sapiens, UniProt P17947 1-270)
Summary of the method: as §1

[8] = target: SPIB (Homo sapiens, UniProt Q01892 1-262)
Summary of the method: as §1

[9] = target: T6, ELK3 (Homo sapiens, UniProt P41970 1-407)
T6 sequence: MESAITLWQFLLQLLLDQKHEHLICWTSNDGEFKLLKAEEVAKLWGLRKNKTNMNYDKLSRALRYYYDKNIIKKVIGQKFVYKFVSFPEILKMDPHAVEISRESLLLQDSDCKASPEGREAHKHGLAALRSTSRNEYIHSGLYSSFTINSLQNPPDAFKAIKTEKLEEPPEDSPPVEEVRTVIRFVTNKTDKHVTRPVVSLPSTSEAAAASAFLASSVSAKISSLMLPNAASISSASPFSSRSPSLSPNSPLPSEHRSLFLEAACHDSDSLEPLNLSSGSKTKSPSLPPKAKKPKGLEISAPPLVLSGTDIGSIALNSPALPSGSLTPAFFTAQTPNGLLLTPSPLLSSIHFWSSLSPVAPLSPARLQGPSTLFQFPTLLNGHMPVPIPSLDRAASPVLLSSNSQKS
Summary of the method: as §1

Chain of ELF1 (P32519 whole entry): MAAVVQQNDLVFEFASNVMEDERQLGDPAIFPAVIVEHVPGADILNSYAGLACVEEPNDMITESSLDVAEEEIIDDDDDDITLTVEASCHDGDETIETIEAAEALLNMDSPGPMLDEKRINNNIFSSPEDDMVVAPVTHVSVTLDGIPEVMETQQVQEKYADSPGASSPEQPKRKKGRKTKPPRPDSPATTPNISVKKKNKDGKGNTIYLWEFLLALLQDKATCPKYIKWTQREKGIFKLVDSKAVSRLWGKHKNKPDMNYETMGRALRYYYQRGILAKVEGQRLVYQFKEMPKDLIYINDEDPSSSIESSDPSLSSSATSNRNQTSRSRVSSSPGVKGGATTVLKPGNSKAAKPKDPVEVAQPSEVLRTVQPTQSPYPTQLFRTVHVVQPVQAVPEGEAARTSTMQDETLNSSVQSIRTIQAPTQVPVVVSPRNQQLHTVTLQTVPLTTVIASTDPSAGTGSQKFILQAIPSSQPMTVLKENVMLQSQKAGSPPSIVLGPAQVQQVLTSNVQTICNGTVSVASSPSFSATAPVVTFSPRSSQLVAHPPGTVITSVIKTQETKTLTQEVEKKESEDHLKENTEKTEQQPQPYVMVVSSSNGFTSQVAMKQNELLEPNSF
Chain of SPIB (Q01892 whole entry): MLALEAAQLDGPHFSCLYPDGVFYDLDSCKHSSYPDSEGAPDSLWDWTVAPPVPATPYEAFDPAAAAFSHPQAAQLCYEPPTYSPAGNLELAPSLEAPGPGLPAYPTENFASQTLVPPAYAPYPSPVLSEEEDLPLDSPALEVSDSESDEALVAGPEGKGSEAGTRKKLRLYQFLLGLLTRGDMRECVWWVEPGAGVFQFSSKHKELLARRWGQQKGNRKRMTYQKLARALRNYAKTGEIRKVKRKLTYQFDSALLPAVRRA

Q: TGCCCC was tested. Which binding signal [1] did it give?
A: 1.13 fold enrichment (6-mer frequency, TF over GST control)

Q: What about the binding signal [2] of the same sequence?
A: 1.2 fold enrichment (6-mer frequency, TF over GST control)

Q: What about the binding signal [3] of the same sequence?
A: 1.27 fold enrichment (6-mer frequency, TF over GST control)

Q: And the binding signal [4]?
A: 1.28 fold enrichment (6-mer frequency, TF over GST control)

Q: And the binding signal [5]?
A: 1.27 fold enrichment (6-mer frequency, TF over GST control)

Q: And the binding signal [6]?
A: 1.32 fold enrichment (6-mer frequency, TF over GST control)

Q: And the binding signal [7]?
A: 1.31 fold enrichment (6-mer frequency, TF over GST control)

Q: What about the binding signal [8] of the same sequence?
A: 1.13 fold enrichment (6-mer frequency, TF over GST control)

Q: What about the binding signal [9] of the same sequence?
A: 1.18 fold enrichment (6-mer frequency, TF over GST control)
